Test results published in PubChem BioAssay (NCI).
About 83,000 compounds went through this panel and 20% of them were active in at least one assay; those are over-represented in the sample as a whole.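 Activity criterion: percent growth below 10, measured after cells in 96-well plates were exposed to a single compound concentration for 48 hours.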 Unmarked numbers belong to inactive results. Activity calls are given as the source filed them.

Columns and labels:
Assay in all cases: NCI-60 one-dose screen, 48 h (100 = growth as untreated, 0 = no growth, -100 = all killed)
Details in all cases: 10 µM unless noted
[1] = system: NCI-H23 lung
[2] = system: NCI-H226 lung
[3] = system: NCI-H322M lung
[4] = system: HOP-62 NSCLC
[5] = system: NCI-H460 lung
[6] = system: HOP-92 NSCLC
[7] = system: NCI-H522 lung
[8] = system: A549/ATCC NSCLC
[9] = system: 786-0 renal
[10] = system: COLO 205 colon
[11] = system: DU-145 prostate
[12] = system: K-562 leukemia
[13] = system: MALME-3M melanoma
[14] = system: MDA-MB-231 breast
[15] = system: SF-268 CNS
[16] = system: SF-295 CNS
[17] = system: SF-539 CNS
[18] = system: UACC-257 melanoma

Row | SMILES | growth [1] | growth [2] | growth [3] | growth [4] | growth [5] | growth [6] | growth [7] | growth [8] | growth [9] | growth [10] | growth [11] | growth [12] | growth [13] | growth [14] | growth [15] | growth [16] | growth [17] | growth [18]
1 | COc1ccc(Cn2cnc3cc(C(=O)Nc4cccc5ccccc45)ccc32)c(OC)c1 | 32.9% [30 µM] | 14.5% [30 µM] | 45% [30 µM] | 41.6% [30 µM] | 1.11% [30 µM] (active) | 21.1% [30 µM] | 3.89% [30 µM] (active) | 16% [30 µM] | 20.3% [30 µM] | -21.6% [30 µM] (active) | -7.09% [30 µM] (active) | 1.36% [30 µM] (active) | 38.2% [30 µM] | 4.77% [30 µM] (active) | 13.8% [30 µM] | 7.91% [30 µM] (active) | -36.7% [30 µM] (active) | 69.4% [30 µM]
2 | CCN(CC)CCOc1ccc(/C(=C(\C)c2ccc(F)c(OC)c2)c2ccc(Cl)cc2)cc1 | 25.6% | 75.7% | 65.7% | -4.66% (active) | -54.2% (active) | 20.4% | 26.9% | 30.7% | -64.9% (active) | -58.6% (active) | 41.3% | -7.49% (active) | -81.6% (active) | 27.9% | 53% | -21.6% (active) | -68.3% (active) | 12.3%
3 | COc1ccc(-n2sc(=O)n(Cc3ccc(COC(=O)C(C)c4ccc(CC(C)C)cc4)cc3)c2=O)cc1 (stereo not drawn) | 78.1% | 68.2% | 94.9% | 66.8% | 76.4% | 19.2% | -32.9% (active) | 80.8% | 57.3% | -10.9% (active) | 43.9% | -11.6% (active) | -49.4% (active) | 62.4% | 71.9% | 97.2% | 26.8% | 54.9%
4 | c1ccc([P+](CCCc2n(Cc3ccc4ccccc4c3)c3ccccc3[n+]2Cc2ccc3ccccc3c2)(c2ccccc2)c2ccccc2)cc1 | 44% | 83.5% | 63.8% | 61.6% | 34.8% | 46.3% | 60.2% | 80.2% | 70.8% | 44.7% | 82.1% | 23.7% | 65.2% | 51% | 79% | 41.1% | 36.8% | 84%
5 | C=C1C(=O)O[C@H]2[C@H]1CC/C(COC(=O)/C=C\C(=O)NCc1ccc(Cn3c(=O)sn(CCCI)c3=O)cc1)=C\CC[C@@]1(C)O[C@@H]21 | -72.1% (active) | -77% (active) | 17.3% | -36% (active) | -79.1% (active) | -68.6% (active) | -56.1% (active) | -0.92% (active) | -76.9% (active) | -52.7% (active) | -90.4% (active) | -10.1% (active) | -94.2% (active) | -83.3% (active) | -81.7% (active) | 58% | -98.7% (active) | -53.7% (active)
6 | COc1ccc(-c2nc3sccn3c2/C=C/C(=O)c2c[nH]c3ccccc23)cc1 | 73.2% | 66.8% | 63.6% | 71.7% | 70.2% | -5.53% (active) | 55.6% | 54.1% | 78.8% | 102% | 57.3% | 78.9% | 69.8% | 32.7% | 61.3% | 78.5% | 82.7% | 87.2%
7 | Cn1cc(-c2ccc3nc(-c4ccc(CC(=O)Nc5cc(C(C)(C)C)no5)cc4)cnc3c2)cn1 | 41.8% [30 µM] | 30.8% [30 µM] | 26.7% [30 µM] | 61.3% [30 µM] | 21.1% [30 µM] | -3.39% [30 µM] (active) | 26.6% [30 µM] | 33.9% [30 µM] | 35.7% [30 µM] | 61.6% [30 µM] | 22.6% [30 µM] | 4.38% [30 µM] (active) | 0.481% [30 µM] (active) | -5.94% [30 µM] (active) | 27.4% [30 µM] | 23.2% [30 µM] | 16.3% [30 µM] | 41.9% [30 µM]
8 | C=C1C(=O)O[C@H]2[C@H]1CC/C(COC(=O)/C=C\C(=O)NCc1ccc(Cn3c(=O)sn(-c4ccc(C#N)cc4)c3=O)cc1)=C\CC[C@@]1(C)O[C@@H]21 | -80.4% (active) | -69.5% (active) | -46.6% (active) | -37.3% (active) | -68.7% (active) | -65.8% (active) | -47.5% (active) | -21.4% (active) | -75.8% (active) | -55.4% (active) | -94.4% (active) | -8.61% (active) | -95% (active) | -86% (active) | -75.2% (active) | 56.4% | -99.3% (active) | -68.2% (active)
9 | C=C1C(=O)O[C@H]2[C@H]1CC/C(COC(=O)/C=C\C(=O)NCc1ccc(Cn3c(=O)sn(-c4ccc(OC)cc4)c3=O)cc1)=C\CC[C@@]1(C)O[C@@H]21 | -69.9% (active) | -65.9% (active) | 32.4% | -20.4% (active) | -65.5% (active) | -65% (active) | -45.2% (active) | 12.6% | -57.9% (active) | -45.9% (active) | -84% (active) | 0.146% (active) | -92% (active) | -89.6% (active) | -78.3% (active) | 55% | -99.3% (active) | -62.2% (active)
10 | O=C1c2cccc3c(-c4ccc(-c5nc6c7ccccc7c7ccccc7c6[nH]5)cc4)ccc(c23)C(=O)N1CCN1CCNCC1 | 83.3% | 94.9% | 75.3% | 62.1% | 41.2% | 86.2% | 91.8% | 70.7% | 52.4% | 61.9% | 42.5% | -10.2% (active) | 85.4% | 63.3% | 104% | 101% | 73.8% | 108%
11 | COc1ccc(OC)c(C(=O)Nc2cccc(-c3cc(=O)c4ccccc4o3)c2)c1 | 92.8% | 92.4% | 86.9% | 89.1% | 90% | 93.7% | 68.1% | 88.8% | 92.6% | 104% | 88.1% | 90.1% | 83.3% | 83.4% | 74.2% | 88.6% | 84.4% | 100%
12 | O[C@H]1CO[C@H]2[C@@H]1OC[C@@H]2Oc1ccc(Nc2ccnc(Nc3ccc(O[C@H]4CO[C@H]5[C@@H]4OC[C@@H]5O)c(Cl)c3)n2)cc1Cl | -1.73% (active) | 4.09% (active) | -4.12% (active) | -28.9% (active) | 1.27% (active) | -20% (active) | -4.53% (active) | 21.7% | 24.7% | 12% | 7.26% (active) | 5.05% (active) | 13.2% | 21.8% | 16.4% | 7.74% (active) | 8.89% (active) | 31.8%
13 | COc1cc(/C=C/c2nc(Nc3ccc(S(=O)(=O)Nc4cc(C)on4)cc3)c3ccccc3n2)ccc1O | 74.3% | 85.8% | 87.8% | 78.8% | 65.5% | 83.9% | 42.4% | 75.3% | 94.4% | 106% | 92.2% | 17.8% | 62.6% | 62.8% | 76.1% | 70.8% | 61.9% | 83.2%
14 | COc1ccc(/C(C)=C(\c2ccc(Cl)cc2)c2ccc(OCCN(C)C)cc2)cc1F | 86.7% | 95.5% | 77.4% | 64.8% | 22.2% | 65.6% | 87.5% | 59% | 62.9% | 26% | 79.5% | 3.97% (active) | 19.2% | 71.3% | 74.5% | 42.5% | 55.2% | 5.92% (active)
15 | COc1ccc(-c2c(N)n[nH]c2-c2ccccc2O)cc1OC | 93.1% | 99.6% | 102% | 88.9% | 107% | 74% | 85% | 95.2% | 97.2% | 98.1% | 116% | 87.2% | 62.8% | 78.7% | 100% | 101% | 86.5% | 100%
16 | O=C1/C(=C/c2ccccc2[N+](=O)[O-])COc2ccc(O)c(O)c21 | -4.09% (active) | -8.66% (active) | 33.3% | 30.3% | 0.563% (active) | -9.78% (active) | -45.2% (active) | 30.8% | 10.6% | -32.6% (active) | 2.13% (active) | 4.47% (active) | -31.6% (active) | -16.7% (active) | 0.467% (active) | 58.3% | -69.4% (active) | -8.55% (active)
